Assay outcomes deposited in PubChem by National Center for Advancing Translational Sciences (NCATS).
The list is not random: actives were taken first. Their share in the collection is about 9.4%.
FLuc modulator = qHTS profiling assay for firefly luciferase inhibitor/activator using purifed enzyme and Km concentrations of substrates (counterscreen for miR-21 project); Luciferin 4-monooxygenase (Photinus pyralis), P08659; purified FLuc, Km substrates, luminescence inhibition; AID 588342, 2011; Potency, µM (highest dose often 57.5 µM), without a hit: at the top dose activity change, negative = inhibition, hits mostly inhibitors; actives 6.9% (n = 360,000);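 also: plate controls were vehicle for no effect and reference inhibitor for full effect; nearly all actives have a fitted effect of over 55% in size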
Target sequence (P08659 whole entry, looked up): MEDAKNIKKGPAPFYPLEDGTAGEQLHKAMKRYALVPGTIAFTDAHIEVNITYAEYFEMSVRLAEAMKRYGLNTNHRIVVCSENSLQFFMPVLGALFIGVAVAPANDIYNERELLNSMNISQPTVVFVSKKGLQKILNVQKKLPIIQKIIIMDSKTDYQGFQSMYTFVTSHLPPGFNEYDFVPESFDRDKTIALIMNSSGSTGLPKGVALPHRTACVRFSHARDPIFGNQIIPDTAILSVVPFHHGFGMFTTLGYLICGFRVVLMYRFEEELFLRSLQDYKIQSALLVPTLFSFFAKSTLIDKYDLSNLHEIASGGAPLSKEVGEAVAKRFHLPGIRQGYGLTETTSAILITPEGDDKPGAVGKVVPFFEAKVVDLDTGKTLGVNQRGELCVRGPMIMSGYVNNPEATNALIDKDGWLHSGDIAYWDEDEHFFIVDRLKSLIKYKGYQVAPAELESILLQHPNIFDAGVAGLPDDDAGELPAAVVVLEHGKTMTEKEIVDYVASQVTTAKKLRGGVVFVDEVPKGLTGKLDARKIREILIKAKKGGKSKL
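Biochemical qHTS of compounds, final roughly 60 µM downward over six points, against 10 nM purified firefly luciferase using Km concentrations of substrates (10 uM D-luciferin, 10 uM ATP) in Tris acetate pH 7.5 buffer; luminescence output.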
SMN2 splice up = qHTS Assay for Enhancers of SMN2 Splice Variant Expression | actives 2.8% (n = 210,000) | HEK293 SMN2-luciferase splicing reporter, luminescence, 30-36 h | Potency, µM (highest dose often 46.1 µM), inactives show at the top dose activity change, positive = activation, usual class: activators; also: % of control where 0% means no effect; nearly all actives have a fitted effect of over 55% in size
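HEK293 cells carry an SMN2 […]–luciferase reporter in which exon 7 inclusion puts luciferase in frame. Cells were plated 10-12 h before compound addition, then incubated 30-36 h at 37C. ONE-Glo luminescence was read; sodium butyrate at 4.5 mM final served as control.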
Rab9 prom act = qHTS Assay for Rab9 Promoter Activators. Huh7 Rab9 promoter-luciferase reporter, luminescence, 24 h. Potency, µM (highest dose often 9.22 µM), for inactives: at the top dose activation, negative = inhibition, most hits filed as activators. actives 2.8% (n = 320,000); also: % of control where 0% means no effect; nearly all actives have a fitted effect of over 60% in size
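Promoter activation is measured as luciferase luminescence in Huh7 cells stably transfected with a Rab9 promoter–luciferase construct, following 24 h compound exposure at 37 °C and 10 min reagent incubation at ambient temperature.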
ELG1 repair inh = qHTS screen for small molecules that inhibit ELG1-dependent DNA repair in human embryonic kidney (HEK293T) cells expressing luciferase-tagged ELG1; Potency, µM (highest dose often 46.1 µM), for the others: top-dose activity change, negative = inhibition, hits mostly inhibitors; HEK293T ELG1-luciferase reporter, luminescence, 16 h; DNA damage induced by 5-fluorouridine; actives 2.3% (n = 330,000); also: % is scaled to controls: 0 for no effect and ±100 for the full control effect; nearly all actives have a fitted effect of over 55% in size
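5-Fluorouridine DNA damage + compound/DMSO, 2,000 cells/well, 16 h, 37 °C/5% CO2. ONE-Glo, 30 min RT, luminescence. Readout = decrease in reporter signal.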
NPC1 prom act = qHTS Assay for NPC1 Promoter Activators | Huh7 NPC1 promoter luciferase reporter, 24 h | Potency, µM (highest dose often 9.22 µM), for inactives: top-dose activation, actives largely listed as activators | actives 2.4% (n = 320,000); also: % of control where 0% means no effect; nearly all actives have a fitted effect of over 60% in size
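Stable NPC1-promoter luciferase Huh7 line; cpd (DMSO) 24 h, 37 °C, 5% CO2; Amplite luciferase reagent 10 min RT; luminescence readout. qHTS format.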
ELG1 genotox = qHTS screen for small molecules that induce genotoxicity in human embryonic kidney (HEK293T) cells expressing luciferase-tagged ELG1; HEK293T ELG1-luciferase reporter, luminescence, 16 h; Potency, µM (top dose mostly 46 µM), inactives show top-dose activity change, positive = activation, hits mostly activators; actives 1.3% (n = 330,000); AID 504466, 2011; also: % of control where 0% means no effect; nearly all actives have a fitted effect of over 60% in size
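16 hr compound incubation (37 °C, 5% CO2) of HEK293T cells carrying luciferase-tagged ELG1; luciferase then measured by ONE-Glo luminescence after 30 min at RT.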
Active calls of the source: *; ? = inconclusive; . = no result given; ! = a repeat was not active; [ ] = dose if it differs, or a comment. Calls follow the shape of the dose curve; as a rule, active = well fitted curve in the direction sought with a large enough effect; inconclusive = small, poorly fitted or top-dose-only effect, or another doubt; inactive = no such curve, though single readings can be large; an effect the other way counts as inactive or inconclusive. Potency is read from the fitted curve at half-maximal effect.

SMILES	FLuc modulator	SMN2 splice up	Rab9 prom act	ELG1 repair inh	NPC1 prom act	ELG1 genotox
CN(C)/C=N/c1ncc(C(=O)c2ccc3ccccc3c2)s1	23.9µM*	-28.5%	?	?	23.3%	3.0%
COc1ccc(C)cc1NC(=O)CSc1nnc(-c2ccc(Br)cc2)o1	-7.5%	-11.8%	2.6%	?	1.1%	-3.7%
Cn1c(=NC(=O)CCl)sc2ccccc21	-13.8%	-79.7%	-50.5%	?	-46.5%	?
Cc1ccc(CNC(=O)Cc2c(C)c3cc4c(C)coc4cc3oc2=O)cc1	-3.0%	8.6%	.	.	.	.
COc1cc(/C=C/C(=O)NCc2ccccn2)cc(OC)c1OC	-1.3%	-16.2%	0.8%	?	-6.2%	15.9%
O=C(NC1CCCc2c1cnn2-c1ccc(F)cc1F)c1ccccc1N1CCOCC1 (stereo not drawn)	-4.5%	.	-1.2%	1.5%	-3.3%	-3.4%
Cc1ccc(S(=O)(=O)Nc2cc(=O)[nH]c(SCC(=O)Nc3cccc(C)c3)n2)cc1	19µM*	.	-0.5%	?	-0.1%	-7.3%
CCNC(=S)NNC(=O)c1cc(-c2ccc(OCC)cc2)nc2ccccc12	0.0239µM*	-14.5%	?	?	?	-7.4%
C[C@H](CO)N1C[C@H](C)[C@@H](CN(C)S(=O)(=O)c2ccccc2)Oc2ccc(NC(=O)Nc3ccccc3)cc2C1=O	.	.	.	20.6µM*	.	-4.6%
Cc1cc(C)nc(Nc2ccc(C(=O)O)cc2)n1	15.1µM*	11.2µM*	1.78µM*	?	3.55µM*	?
CCN(CC)C(=O)CSc1nc(N)c(C#N)c(-c2cccs2)c1C#N	2.3%	-16.2%	-3.6%	?	-4.4%	5.7%
COc1cccc(C(=O)Nc2cccc(C(C)=O)c2)c1	21.3µM*	.	?	?	?	?
Cc1cccc(C(=O)Nc2nc3c(s2)CCCC3)c1	1.35µM*	.	.	.	.	.
CC(=O)C[C@H](c1ccc([N+](=O)[O-])cc1)c1c(O)c2ccccc2oc1=O	.	-15.9%[20.6 µM]	.	.	.	.
CCOc1cc(/C=N/NC(=O)c2ccncc2)cc(Cl)c1OS(C)(=O)=O	-11.3%	-1.9%	1.0%	14.6µM*	-3.2%	-1.2%
CC(=O)Nc1ccc(-c2csc(Nc3ncccn3)n2)cc1	?	5.01µM*	0.562µM*	?	0.562µM*	9.2µM*
CCOC(=O)c1cn(CC)c2c(ccc3ccccc32)c1=O	23.9µM*	.	19.1%	?	21.7%	11.7%
O=C(NCc1ccc(Cl)cc1)C(=O)NCC(c1ccc2c(c1)OCO2)N1CCOCC1 (stereo not drawn)	-1.4%	.	.	.	.	.
CCOC(=O)Cc1csc(NC(=O)Nc2cccs2)n1	21.3µM*	.	23.7%	2.0%	?	6.6%
CC(C)C(=O)Nc1ccc2nn(-c3ccccc3)nc2c1	0.675µM*	7.94µM*	0.141µM*	?	0.224µM*	1.16µM*
Cc1cccc(C)c1Nc1nnc(SCC(=O)c2ccc3c(c2)NC(=O)CO3)s1	-1.2%	-8.4%	-2.8%	-8.4%	-1.8%	-0.1%
CC(SCc1cc(=O)n2c([nH]c3ccccc32)c1C#N)C(=O)O (stereo not drawn)	?	-15.8%	-7.2%	-12.2%	4.8%	-3.8%
COCCCNC(=O)c1ccc2nc(Cc3ccc(OC)cc3)oc2c1	16.9µM*!	.	2.24µM*	?	3.98µM*	20.6µM*
CC(=O)N1CCc2c(sc3nc(SCC(N)=O)n(-c4ccc(F)c(Cl)c4)c(=O)c23)C1	-0.5%	9.6%	.	.	.	.
COc1cc(OC)c(C(=O)N/N=C/c2ccoc2)cc1OC	-7.8%	.	7.3%	-4.2%	-0.5%	?
O=C(Nc1ccccn1)c1ccc2ccccc2n1	0.953µM*	11.2µM*	4.47µM*	?	?	?
